# Experimental data reported in PubChem BioAssay.
# Target: Albumin (Bos taurus) (UniProt P02769)
# Experiment: compounds binding labelled BSA control protein – biochemical, small-molecule microarray, Alexa647 label, 635/667 nm fluorescence, artefact control for SMM control protein annotation, profiling panel (AID 1118);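 note: score merges 667 nm emission intensity and signal-to-noise per printed compound spot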
# Conditions: BSA-A647 binding, fluorescence 635 nm, higher = more signal
# Chain of Albumin (Bos taurus) (P02769 whole entry, looked up): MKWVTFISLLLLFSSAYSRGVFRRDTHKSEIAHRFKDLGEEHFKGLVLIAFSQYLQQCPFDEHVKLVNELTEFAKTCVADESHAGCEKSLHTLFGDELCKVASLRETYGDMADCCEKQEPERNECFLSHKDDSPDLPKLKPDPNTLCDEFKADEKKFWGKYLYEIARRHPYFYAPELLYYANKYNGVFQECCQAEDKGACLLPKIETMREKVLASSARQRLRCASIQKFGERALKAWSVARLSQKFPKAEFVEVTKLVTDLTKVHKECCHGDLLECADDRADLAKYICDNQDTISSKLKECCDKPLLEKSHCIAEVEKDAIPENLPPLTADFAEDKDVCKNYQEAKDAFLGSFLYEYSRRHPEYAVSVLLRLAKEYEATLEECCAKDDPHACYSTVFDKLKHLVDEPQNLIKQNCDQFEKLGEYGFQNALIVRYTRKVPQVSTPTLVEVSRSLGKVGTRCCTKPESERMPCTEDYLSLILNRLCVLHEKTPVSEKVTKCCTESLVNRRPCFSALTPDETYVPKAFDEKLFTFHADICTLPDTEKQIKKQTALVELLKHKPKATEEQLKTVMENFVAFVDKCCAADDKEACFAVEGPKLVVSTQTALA
row,Compound,composite z-score
1,CC(=O)OC[C@H]1O[C@H](CC=NO[C@H](C)c2cn([C@H](CO)Cc3ccccc3)nn2)C=C[C@@H]1OC(C)=O,0.376
2,C=Cc1ccc([C@H]2N[C@H](C(=O)O)CC[C@@H]2C)cc1,0.108
3,O=C(C=Cc1ccc2c(c1)OCO2)c1ccc(F)cc1,-0.744
4,C[C@@H]1CC[C@H]2C(=O)O[C@@H](Cc3ccccc3)CN2[C@H]1c1ccc(Br)cc1,0.126
5,C=CC1=C[C@H](O)[C@@H]2O[C@@H]2C12OCCCO2,-0.728
6,CCN1C(=O)[C@H]2[C@H]3[C@H](O)[C@H](O)CC(=NO[C@@H](C)c4cn([C@H](CO)Cc5ccccc5)nn4)[C@@H]3CC[C@H]2C1=O,0.233
7,CCOC(=O)[C@H](Cc1ccccc1)NC(=O)CCC1CC(OC(=O)NCc2ccc3c(c2)OCO3)CC2(CCCC(COC(=O)NCCC(C)C)O2)O1 (some centres undefined),0.112
8,O=C1[C@H]2[C@H]3[C@H](O)[C@H](O)CC(=NOC[C@@H](O)COCc4ccco4)[C@H]3CC[C@H]2C(=O)N1C[C@@H]1CCCO1,-0.483
9,CC(C)=NO[C@H](C)c1cn([C@H](CO)Cc2ccccc2)nn1,0.364
10,O=C1CCCC=C1C(O)CCCCBr (centres undefined),0.956
11,COC(=O)CC=C[C@@H](C)[C@@H](C=NOC[C@@H](O)[C@H]1O[C@@H]2OC(C)(C)O[C@@H]2[C@H]1O)NS(=O)(=O)c1ccc(C)cc1,-0.0786
12,CCOC(=O)[C@H](Cc1ccccc1)NC(=O)CCC1CC(OC(=O)NCCc2ccc(F)cc2)CC2(CCCC(COC(=O)NCc3ccccc3)O2)O1 (some centres undefined),0.0213
13,COC(=O)CC=C[C@@H](C)[C@@H](C=NOC(C)CN1CCCc2nc(C)c(C)cc21)OC (some centres undefined),0.0374
14,O=C1CCCC=C1C(O)CCOC(c1ccccc1)(c1ccccc1)c1ccccc1 (centres undefined),0.404
15,C[C@@H]1C=CCC(=O)OC[C@H]2O[C@@H](C=C[C@@H]2O)[C@H](C)C=CCC(=O)OC1,-0.861
16,CO[C@@H]1C=CCC(=O)N[C@@H](C)C(=O)OC[C@@H](OC)[C@H](C)CCCC(=O)OC[C@H]1C,-0.555
17,Cc1ccc(S(=O)(=O)OC[C@H]2CN3[C@H](c4ccc(Br)cc4)[C@@H](C)CC[C@H]3C(=O)O2)cc1,0.122
18,CC(C)=CCCC(C)=CCON=C1C[C@@H](O)[C@@H](O)[C@@H]2[C@@H]3C(=O)N(C4CCCCC4)C(=O)[C@@H]3CC[C@@H]12,0.0108
19,O=C1C=C[C@@H](O)[C@@H]2[C@@H]3C(=O)N(C[C@@H]4CCCO4)C(=O)[C@@H]3CC[C@@H]12,0.0654
20,CCOC(=O)[C@H](CC(C)C)NC(=O)CCC1CC(OC(=O)NCc2cccc3ccccc23)CC2(CCCC(COC(=O)NCCCN3CCCC3=O)O2)O1 (some centres undefined),0.247
21,Cc1ccc(S(=O)(=O)N[C@H]2COC(=O)CC=C[C@@H](C)COC(=O)CC=C[C@@H]2C)cc1,-1.17
22,Cn1c(=O)n2n(c1=O)[C@H]1[C@H](O)[C@@H]3O[C@@H]3C(=O)[C@H]1CC2,-0.161
23,O=C1C[C@@H](O)[C@@H](O)[C@@H]2[C@@H]3C(=O)N(C[C@@H]4CCCO4)C(=O)[C@@H]3CC[C@@H]12,-0.0039
24,COc1ccc(O[C@H]2C=C[C@@H](c3ccccc3)O[C@@H]2CON=C2[C@H]3CCn4c(=O)n(-c5ccccc5)c(=O)n4[C@H]3[C@H](O)[C@@H]3O[C@H]23)cc1,0.67
